Only some compounds are listed: those with a hit (about 3.5% of all), similar ones and a draw of the others.
TEAD-YAP inh = TEAD-YAP interaction inhibition, primary screen, TEAD-YAP interaction inhibitor project, luminescence, HEK-TIYL cells; 640,000 tested, 1.4% active; TEAD-Gal4/YAP UAS-luciferase luminescence; inhibition, % at 9.12 µM; AID 1259422, 2018; in the data active means inhibition above about 32%;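 further: 0% = median of test compound wells and 100% = reference inhibitor wells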
FBW7 act = FBW7 E3 ligase activators, primary screen, biochemical, AlphaScreen, human; AlphaScreen FBW7–phospho-cyclin E peptide binding, activator screen; normalized activity (activation), % at 26.1 µM; 650,000 tested, 0.13% active; F-box/WD repeat-containing protein 7 (Homo sapiens), Q969H0; in the data active means normalized activity above about 1.9%;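 further: purified mutant Fbw7 with reduced substrate affinity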
GPR151 ag = activators of human GPR151, primary screen, cell-based, PathHunter beta-arrestin, luminescence; G-protein coupled receptor 151 (Homo sapiens), Q8TDV0; PathHunter beta-arrestin GPR151 cells; activation, % at 11.2 µM; 650,000 tested, 1% active; AID 1508602, 2020; in the data active means activation above about 4.9%;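 further: 0% = median of compound wells and 100% = cells with positive control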
MITF inh = MITF inhibitors, primary screen, biochemical, AlphaScreen, human; 650,000 tested, 0.91% active; Microphthalmia-associated transcription factor (Homo sapiens), O75030; AlphaScreen MITF homodimerization, bead proximity signal; inhibition, % at 2.6 µM; in the data active means inhibition above about 50%;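 further: 0% = vehicle wells with protein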
Target sequence (O75030 whole entry, looked up): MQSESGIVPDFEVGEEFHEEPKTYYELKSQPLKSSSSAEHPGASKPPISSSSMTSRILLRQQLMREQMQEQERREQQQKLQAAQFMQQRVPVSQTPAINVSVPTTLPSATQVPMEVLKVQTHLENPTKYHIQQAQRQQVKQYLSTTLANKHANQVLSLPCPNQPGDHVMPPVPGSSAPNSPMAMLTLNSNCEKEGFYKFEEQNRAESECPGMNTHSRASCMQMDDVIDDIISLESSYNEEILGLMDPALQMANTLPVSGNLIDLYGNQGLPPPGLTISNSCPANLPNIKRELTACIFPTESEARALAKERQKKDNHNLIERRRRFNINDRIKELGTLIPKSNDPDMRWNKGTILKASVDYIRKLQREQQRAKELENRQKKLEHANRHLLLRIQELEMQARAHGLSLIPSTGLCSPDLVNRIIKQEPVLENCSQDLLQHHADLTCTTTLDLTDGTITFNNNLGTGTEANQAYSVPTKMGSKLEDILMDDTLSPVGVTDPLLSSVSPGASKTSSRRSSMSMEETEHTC
An asterisk follows results filed as active; . = no result given; ! = not active in a repeat.

SMILES	TEAD-YAP inh	FBW7 act	GPR151 ag	MITF inh
Cc1ccc(C(C)C)c(OCC(=O)Nc2ccc(C)c(Cl)c2)c1	-1.7	0.5	0.6	-7.4
O=c1[nH]c2nonc2nc1Nc1ccccc1F	72.7*	-0.2	-1.7	5.6
CC1CN(CCOc2ccc3ccccc3c2)CC(C)O1 (stereo unspecified)	-10.8	0.3	-0.8	29.7
CC/C(C)=N\NC(=O)c1ccc(N)cc1	-25.2	0.0	0.7	7.4
O=C(NN1C(=O)CSC1=S)c1ccncc1	13.3	0.0	-0.8	10.1
CC1=CC(=C2C(=O)c3ccccc3C2=O)C=C(C)N1C(C)C	67.0*	0.1	-4.7	17.6
Cc1ccc(COc2ccccc2/C=C2/C(=O)ON=C2c2ccccc2)cc1	-42.9	0.1	-1.0	54.1*
O=c1[nH]c(N2CCOCC2)nc2c1CCN(Cc1ccccc1F)C2	-3.0	0.0	-1.3	-2.2
O=[N+]([O-])c1ccc(Cc2nnc(-c3ccccc3Br)o2)cc1	32.2*	-0.4	-1.7	1.3
Cc1ccccc1OCC(=O)NCC(=O)O	8.1	-0.2	-1.5	-10.9
Oc1ccc(CCNc2nc(Nc3ccc(-n4ccnc4)cc3)nc3c2ncn3-c2ccsc2)cc1	61.6*	-0.1	-0.2	5.7
CCCCC(=O)NC(c1cccc([N+](=O)[O-])c1)c1ccc2cccnc2c1O (stereo unspecified)	87.6*	-0.6	-1.5	55.4*
O=c1[nH]c(-c2cc(O)c(O)c(O)c2)nc2sc3c(c12)CCCC3	59.9*	0.2	0.0	-1.0
O=C(Nc1ccccc1F)c1cc2cc(Cl)cc(Cl)c2oc1=O	-3.7	0.1	0.7	-8.7
O=C(Nc1c(O)c2ccccc2oc1=O)c1cccs1	-34.1	-0.6	1.1	4.0
CCN1/C(=C/c2cccc[n+]2C)Sc2ccc(C)cc21	51.9*	-0.8	1.1	4.1
O=C1OCC2=C1C(c1ccc(F)cc1)c1cc3c(cc1N2)OCO3 (stereo unspecified)	49.8*	-0.1	0.3	-2.2
NC(=O)COC(=O)c1ccc(S(=O)(=O)N2CCCc3ccccc32)cc1	-2.1	0.0	1.0	1.0
O=C(O)c1ccc(-n2nncc2-c2ccccc2)cc1	-3.0	0.2	-1.0	9.2
Cc1ccnc(NC(=O)C(C)N2Cc3ccccc3C2=O)c1 (stereo unspecified)	89.4*	-0.3	1.7	-1.9
CC(=O)c1c(C)[nH]c(-c2csc(NC3CCCCC3)n2)c1C	-3.5	0.5	-0.9	-8.8
COc1cccc(C2C(C#N)=C(N)Oc3c2ccc2ccccc32)c1 (stereo unspecified)	57.9*	0.1	-0.2	-25.6
CCN(CC)c1ccc(N=Cc2c(O)[nH]c(=S)[nH]c2=O)cc1	5.6	-0.1	-1.2	50.7*
CCOC(=O)C1CCCN(c2c(NCCCN3CCCC3)c(=O)c2=O)C1 (stereo unspecified)	11.0	0.1	1.1	-1.6
COc1cc(Nc2nc3ccccc3n3cnnc23)cc(OC)c1OC	-4.1	-0.2	-1.0	-4.1
SMILES	TEAD-YAP inh	FBW7 act	GPR151 ag	MITF inh
Cn1c(Sc2ccc([N+](=O)[O-])c3cnccc23)nnc1C(F)(F)F	-1.3	-0.2	1.2	-11.8
COc1cc(C(=O)Nc2sc3c(c2C#N)CCN(C(C)=O)C3)cc(OC)c1OC	29.2	0.1	-0.6	5.7
CC(=O)OC1C([N+]2(C)CCCCC2)C[C@H]2C3CC[C@H]4C[C@H](OC(C)=O)C([N+]5(C)CCCCC5)CC4(C)[C@H]3CCC12C (stereo partly specified)	4.0	0.4	-1.9	8.2
O=c1[nH]c(O)c(N=Nc2cccc(OC(F)F)c2)c(=O)[nH]1	-2.1	-0.2	-0.1	-6.5
O=c1c2ccccc2c2ccccc2c(=O)n1-c1ccc(F)cc1	-5.8	0.3	-1.9	-3.1
CCN1CCN(Cc2ccc(NC(=O)Nc3ccccc3)cc2)CC1	52.3*	0.1	0.3	2.7
CCN(CC)CCn1c(=N)n(CC(=O)c2ccc(C)cc2)c2ccccc21	13.4	3.3*	-0.3	18.1
O=C(Nc1ccc(I)cc1)Nc1ccc([N+](=O)[O-])cc1	3.4	0.2	0.5	19.3
O=C(Cn1nnc(-c2ccc(S(=O)(=O)N3CCCC3)cc2)n1)NCC1CCCO1 (stereo unspecified)	2.3	0.0	1.6	-0.5
Cc1ccc(OCCN2CCOCC2)cc1C	-8.3	-0.1	1.0	-17.9
Ic1ccc(-c2cn3c(n2)sc2ccccc23)cc1	-37.7	1.1	0.7	14.3
CC1(C(=O)O)NCCc2cc(O)c(O)cc21 (stereo unspecified)	.	-0.4	0.0	66.4*
COc1ccccc1C(=O)Nc1ccc2nc(SCC(C)=O)sc2c1	-43.0	0.0	0.9	5.6
O=C(Cc1cccs1)N1CCN(S(=O)(=O)c2cccc([N+](=O)[O-])c2)CC1	5.0	0.1	0.4	17.2
COC(=O)Cn1cc(/C=C2/NC(=O)N(c3cccc(Cl)c3)C2=O)c2ccccc21	1.6	0.1	1.7	-2.9
Cc1nc(SCc2ccc(Br)cc2)n[nH]1	33.3*	0.0	-0.4	15.0
Cc1cccc(-n2ncc3c(Nc4cccc5c4CCCC5)ncnc32)c1	41.6*	0.1	0.5	17.6
CCC(C)c1ccc(OCCCNCCO)cc1 (stereo unspecified)	40.2*	0.1	-1.9	21.5
CCc1ccc(C2=CC(c3ccccc3F)n3c(nc4ccccc43)N2)cc1 (stereo unspecified)	67.9*	-0.1	-6.9	-5.9
COc1cccc(C(=O)/C=C/Nc2cccc(O)c2)c1	97.4*	1.0	-8.6	16.6
O=C(Nc1sc2c(c1C(=O)O)CCCCC2)c1ccccc1F	56.4*	0.2	-7.9	10.9
NS(=O)(=O)c1ccc(Nc2nccc(-c3cccc(Cl)c3Cl)n2)cc1	-5.5	23.9*	0.6	13.6
CC(C)n1cnc2c(NC3CC3)nc(-c3ccc(C(=O)NC4CC4)cc3)nc21	32.7*	0.0	-0.6	18.0
c1ccc(CN2CCC(Nc3nc(Nc4ccccc4)c4ncn(-c5ccsc5)c4n3)CC2)cc1	-21.6	0.0	-0.4	19.2
Cc1cc(C(=O)NCc2cccs2)c2ccccc2n1	11.0	0.1	-0.1	6.2
SMILES	TEAD-YAP inh	FBW7 act	GPR151 ag	MITF inh
CC1(C)CC(=O)C2=C(C1)OC(c1ccccc1Cl)C(C#N)=C2N (stereo unspecified)	17.3	0.4	0.1	13.4
O=C(Nc1nnc(COc2ccccc2)o1)c1ccccc1	8.8	0.2	-0.2	20.1
COC(=O)C1=C(N)n2c(s/c(=C/c3ccco3)c2=O)=C(C(=O)OC)C1c1ccco1 (stereo unspecified)	49.1*	0.4	0.5	18.5
COCCOC(=O)C1=C(C)NC2=C(C(=O)CC(c3cccs3)C2)C1c1ccc(F)cc1 (stereo unspecified)	36.4*!	-0.1	-0.4	1.1
Cc1ccc(CNC(=O)CN(c2cc(C)ccc2C)S(C)(=O)=O)cc1	3.7	0.1	1.0	-10.3
COc1cccc(/C=N/NC(=O)COc2cc(C)ccc2C(C)C)c1O	57.5*	-0.2	-0.2	1.5
O=C1NC(c2ccc(-c3ccccc3)cc2)Nc2ccccc21 (stereo unspecified)	40.2*	0.0	-1.2	-11.8

Screening results as filed in PubChem BioAssay.
